High-throughput results (PubChem BioAssay)
gsp ag: gsp mutant agonism. gsp mutant cells, cAMP HTRF, 30 min. Potency, µM (series often up to 76.9 µM), for the others: at the highest dose activation (cAMP increase), most hits filed as activators. 340,000 tested, 0.13% active; active means well fitted activation curve with a large enough effect; inconclusive means small, poorly fitted or top-dose-only effect, or another doubt; inactive means no such curve, though single readings can be large or run the other way; cell line not stated here;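 further: phosphodiesterase inhibitor Ro 20-1724 added with compounds to block cAMP breakdown; nearly all actives have a fitted effect of over 60% in size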
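Cells stably selected in G418 were plated at 2000/well, grown 16-24 hr, then given compounds in DMSO with the PDE inhibitor […] (300 uM solution added) for 30 min at 37C; cAMP was read by HTRF.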
ALOX12 inh: ALOX12 (human) lipoxygenase inhibition; P18054; purified 12hLO, xylenol orange hydroperoxide absorbance; Potency, µM (series often up to 108 µM), without a hit: at the top dose activity change, negative = inhibition, usual class: inhibitors; 580,000 tested, 1.1% active; AID 1671190; further: on the % scale 0 is the no-effect control and ±100 the full control effect
Target sequence (P18054 whole entry, looked up): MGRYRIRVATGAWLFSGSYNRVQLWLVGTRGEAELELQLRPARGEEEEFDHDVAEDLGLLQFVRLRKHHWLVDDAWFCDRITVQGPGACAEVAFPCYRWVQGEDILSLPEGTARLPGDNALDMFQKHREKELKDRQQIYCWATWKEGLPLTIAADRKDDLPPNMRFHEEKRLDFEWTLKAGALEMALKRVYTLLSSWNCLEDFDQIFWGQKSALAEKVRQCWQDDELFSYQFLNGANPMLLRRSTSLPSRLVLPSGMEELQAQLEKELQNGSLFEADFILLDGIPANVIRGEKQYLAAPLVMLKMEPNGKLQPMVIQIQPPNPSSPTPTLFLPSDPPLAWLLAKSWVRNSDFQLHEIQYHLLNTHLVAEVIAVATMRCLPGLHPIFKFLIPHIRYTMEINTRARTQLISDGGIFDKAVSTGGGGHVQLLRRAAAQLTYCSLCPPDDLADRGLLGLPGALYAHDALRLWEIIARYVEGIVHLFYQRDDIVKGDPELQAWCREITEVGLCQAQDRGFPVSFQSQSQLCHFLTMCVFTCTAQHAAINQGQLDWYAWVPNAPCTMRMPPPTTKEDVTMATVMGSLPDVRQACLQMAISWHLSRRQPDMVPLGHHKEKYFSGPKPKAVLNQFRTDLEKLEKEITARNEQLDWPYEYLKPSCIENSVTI
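Purified human 12hLO at 150 nM in 25 mM Hepes, 0.01% Triton X-100, pH 7.0, preincubated 15 min at room temperature with compound. Reaction started with 40 uM arachidonic acid, 30 min at room temperature. Hydroperoxide measured by Fe-xylenol orange, 573/405 nm absorbance ratio.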
gsp antag: gsp mutant antagonism; gsp-mutant cells, cAMP HTRF, 30 min; Potency, µM (highest dose often 76.9 µM), inactives show top-dose activity change, negative = inhibition, hits mostly inhibitors; 340,000 tested, 0.4% active; AID 624288; calls by dose curve; cell line not stated here;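 further: intracellular cAMP measured with PDE inhibitor Ro 20-1724 present during compound exposure; on the % scale 0 is the no-effect control and ±100 the full control effect; nearly all actives have a fitted effect of over 65% in size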
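HTRF cAMP read-out (cAMP-d2 plus anti-cAMP antibody-K in lysis buffer, 30 min RT). Before lysis, cells are exposed to compounds with […] for 30 min at 37C in DPBS containing Ca/Mg, BSA and Tween 20.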
FUS suppressor: rescues growth of FUS-expressing yeast; AID 1347120; S. cerevisiae FUS-expressing, growth rescue, OD600, 24 h; Potency, µM (highest dose often 76.6 µM), actives largely listed as activators; 390,000 tested, 0.24% active;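 further: plate controls were DMSO vehicle for no effect and reference control for full effect; nearly all actives have a fitted effect of over 55% in size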
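Absorbance at 600 nm, taken 24hr after compound addition, measured rescue of FUS-yeast growth at 30C. Induction used 2% galactose with seeding at OD 0.005. Controls: CP55940 from 92uM final, DMSO only.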
Mito fusion act: mitochondrial division inhibition or fusion activation. S. cerevisiae fusion-defective mutant growth rescue, CellTiterGlo 48 h. Potency, µM (titrated, usually from 46.1 µM), without a hit: top-dose growth rescue (activation), most hits filed as activators. 320,000 tested, 0.23% active. AID 485298; further: % of control where 0% means no effect; nearly all actives have a fitted effect of over 45% in size
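Luminescent cell viability in 1536-well qHTS format served as the measure of rescued growth in ts fusion-mutant S. cerevisiae cultured on non-fermentable YPEG for 48 hours at 37C.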
Starred values were filed as active, the others as inactive; i = inactive; ? = inconclusive; nt = not tested or not shown; ! = repeats disagree; [ ] = remark or other dose. Hits are enriched below; roughly 1.6% of the tested compounds scored in any of these assays. Unless noted, the call rests on the fitted dose curve; in most records, active means well fitted curve in the direction sought with a large enough effect; inconclusive means small, poorly fitted or top-dose-only effect, or another doubt; inactive means no such curve, though single readings can be large; an effect the other way counts as inactive or inconclusive. Potency means the concentration at half of the fitted maximal effect.

SMILES	gsp ag	ALOX12 inh	gsp antag	FUS suppressor	Mito fusion act
CC1=CC(=O)C=CC1=Nc1ccc(N(C)C)cc1	nt	7.94µM*	nt	i	nt
O=[N+]([O-])c1ccc2nc(/C=C/c3ccc(Cl)cc3)[nH]c2c1	-17.3%	19.9%	35.5µM*	i	-6.2%
O=[N+]([O-])c1ccc(C(c2ccccc2)c2cccc3ccccc23)cc1 (configuration not stated)	nt	-0.9%	nt	nt	nt
C[C@H](CO)N1C[C@H](C)[C@@H](CN(C)C(=O)Nc2ccc(C(F)(F)F)cc2)Oc2c(NC(=O)Nc3ccccc3)cccc2C1=O	-3.5%	-7.2%	?	?	nt
COc1ccc(-c2nc3cnccn3c2NCCC(=O)Nc2ccc(C)cc2C)cc1	nt	-0.9%	nt	nt	nt
c1ccc(-c2nc(CSC3=NCCCN3)cs2)cc1	nt	15.8µM*	nt	nt	nt
CN(C)S(=O)(=O)c1ccc(-c2csc(N/N=C/c3ccco3)n2)cc1	-20.0%[15.4 µM]	3.4%	31.6µM*	i	-5.1%
COc1ccccc1NC(=O)/C=C\c1ccco1	2.5%	?	4.4%	?	-0.5%
COc1ccccc1NC(=S)NC(=O)/C=C/c1ccco1	-9.2%	39.8µM*	-11.4%	nt	4.6%
COc1ccc(N=C2S[C@H]3[C@H]([C@@H](O)[C@H](O)C[C@@H]3C(N)=O)N2Cc2ccc(F)cc2)cc1	nt	52.2%	nt	nt	nt
S=c1[nH]nc(COc2ccccc2)n1/N=C/c1ccccc1Br	-2.9%[15.4 µM]	?	-10.8%	i	-10.1%
Cc1c(Cl)cccc1Nc1n[nH]c(=S)s1	-7.8%	22.4µM*	-5.9%	nt	nt
CC1(C)CC2(CC(c3ccccc3)Oc3cc(O)ccc32)NC(=O)N1 (configuration not stated)	nt	-13.2%	nt	nt	-0.7%
O=C(O)C(c1c[nH]c2cc(F)ccc12)N1CCN(Cc2ccccc2)CC1 (configuration not stated)	nt	-36.9%	nt	nt	nt
Cc1ccc(-c2csc(NS(=O)(=O)c3cccc(F)c3)n2)o1	12.3%[15.4 µM]	15.8µM*	-7.0%	i	nt
Cc1ccc(S(=O)(=O)N2CCOCC2)cc1NC(=O)COC(=O)CNC(=O)c1ccccc1	5.7%	-10.6%	16.8%	nt	-0.1%
O=C1c2ccccc2C(=O)N1CCCCc1cn(C[C@H]2CC[C@@H]([C@@H]3CC[C@H](Cn4cc(CCCCN5C(=O)c6ccccc6C5=O)nn4)O3)O2)nn1	nt	-25.1%	31.6µM*	i	nt
Cc1cccc(NC(=O)COc2ccc3c(C)cc(=O)oc3c2)c1C	nt	-24.6%	nt	nt	nt
CC(C)(C)NC(=S)NC(=O)C12CCC3CC(CC(C3)C1)C2	-27.3%	31.6µM*	2.5%	i	-2.3%
O=[N+]([O-])c1cccc(-c2nc(NCc3ccccc3)c3ccccc3n2)c1	-9.7%	-22.3%	-20.8%	nt	3.16µM*
CC(C)(C)N(CC#CCC(O)(c1ccccc1)c1ccccc1)CCO	15.6%	7.94µM*	4.1%	i	0.9%
CCN(CC)C(=S)SCC(=O)NC(Cc1ccccc1)C(C)=O (configuration not stated)	nt	4.0%	nt	nt	nt
CCCOc1cccc(C(=O)NC(=S)Nc2cccc(C(F)(F)F)c2)c1	0.1%	?	5.8%	i	-10.5%
COCCNC(=O)[C@@H]1CCC[C@@H](NC(=O)c2ccccc2)CN(C)C(=O)C1	nt	19.6%[176 µM]	nt	nt	nt
O=C(CCC1CCCO1)NC1CCCC1 (configuration not stated)	nt	4.5%	nt	nt	nt
SMILES	gsp ag	ALOX12 inh	gsp antag	FUS suppressor	Mito fusion act
Cc1cc(NC(=O)CN2C(=O)NC(c3ccc(Cl)cc3)C3=C2COC3=O)ccc1Br (configuration not stated)	nt	8.91µM*	nt	nt	nt
CCn1c(CSCc2ccc(Cl)cc2)n[nH]c1=S	7.9%	?	-1.1%	i	-3.5%
CC(=O)c1c(C)[nH]c(C(=O)OCc2ccc(Br)cc2)c1C	16.1%[15.4 µM]	-0.1%	?	i	-2.2%
CN(C)NC(=S)NC1CC2CCC1C2 (configuration not stated)	-41.5%	17.8µM*	-2.5%	i	-9.3%
CC(C)CN1C(=O)/C(=C/c2ccco2)NC1=S	-4.5%[15.4 µM]	28.2µM*	3.4%	i	6.7%
Cc1cccc2c1NC1(CCCC1)CC2C (configuration not stated)	20.0%	0.0%	-2.4%	i	-1.3%
COc1ccc(C(=O)O)cc1NC(=S)NC(=O)c1ccc(-c2ccc(Cl)cc2)o1	?	?	?	i	0.5%
Cc1cccc(C)c1NC(=O)CCC1CCCC1	nt	-5.2%	nt	nt	nt
CC(C)(C)c1ccccc1OCC(O)Cn1nc(C(N)=O)c2ccccc2c1=O (configuration not stated)	nt	-0.8%	nt	nt	nt
Cc1ccc(NC(=O)CSc2nnc(Cc3cccn3C)n2-c2ccc(F)cc2)c(C)c1	13.1%	-2.1%	50.1µM*	i	6.6%
O=C(O)C(Cc1ccccc1)N1C(=O)/C(=C/C=C/c2ccco2)SC1=S (configuration not stated)	24.6%[15.4 µM]	5.62µM*	-14.4%	i	3.1%
COc1cc2c(cc1OC)C(CNC(=O)C1CCCC1)N(C(=O)Nc1cccc(C)c1)CC2 (configuration not stated)	nt	7.7%	nt	nt	nt
CC(C)=C1C(=O)NN(c2ccc(C)c(Cl)c2)C1=O	-2.7%	50.1µM*	?	nt	12.1%
CCCCNc1c(-c2ccc(OC)c(SC3CCCCC3)c2)nc2ccc(C)cn12	?	?	31.6µM*	?	nt
CCCCCCn1c(CN2CCN(CC)CC2)nc2c1c(=O)n(C)c(=O)n2C	nt	-3.1%	nt	nt	nt
CCOC(=O)c1cc(S(=O)(=O)Nc2ccc3c(c2)OCCO3)[nH]n1	nt	11.2µM*	nt	nt	nt
COC(=O)[C@]12C[C@H](CC(=O)NCc3cccc4ccccc34)C(=O)N(Cc3ccc4c(c3)OCO4)C1=C[C@H](C(C)C)O[C@@H]2C1CC1	nt	nt	nt	12.6µM*	nt
Cc1ccc(C)c(N2CCN(C(=O)C3CCN(S(=O)(=O)c4cccc5nsnc45)CC3)CC2)c1	22.0%	?	22.4µM*	?	7.9%
Cc1nnc(N2C(=O)C(=O)/C(=C(/O)c3ccc4c(c3)OCCO4)C2c2ccc([N+](=O)[O-])cc2)s1 (configuration not stated)	nt	?	nt	nt	-0.7%
Cc1c(CC(=O)O)c(=O)oc2cc(OCc3ccc(F)cc3)ccc12	nt	-2.0%	nt	nt	nt
